This is a sample that favours compounds with a hit; in the whole collection about 1.2% have one here.
RGS8-Gao: human RGS8-Galphao interaction regulation. P09471. multiplexed bead flow cytometry, RGS8-Galphao binding; actives lie on both sides. response (percent of control binding), % at 10 µM. 220,000 compounds, 0.34% hits. AID 1423; in the data active = response below about 60% or above about 140%; inactive = in between;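 also: Galphao activated as the GDP aluminium fluoride complex binding bead-coupled RGS8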
Target sequence (P09471 whole entry, looked up): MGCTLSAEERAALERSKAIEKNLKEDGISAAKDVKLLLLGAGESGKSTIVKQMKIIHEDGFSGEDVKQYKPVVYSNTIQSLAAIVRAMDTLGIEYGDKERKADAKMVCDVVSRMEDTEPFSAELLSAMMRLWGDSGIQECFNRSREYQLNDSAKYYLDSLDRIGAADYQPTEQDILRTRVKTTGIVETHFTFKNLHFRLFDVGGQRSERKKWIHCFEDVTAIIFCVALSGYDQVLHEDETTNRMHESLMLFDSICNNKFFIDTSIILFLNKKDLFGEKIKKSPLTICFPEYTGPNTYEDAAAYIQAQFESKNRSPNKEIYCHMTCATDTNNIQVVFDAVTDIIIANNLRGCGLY
RGS7-Gao reg: regulators of human RGS7-Galphao interaction. Multiplexed bead flow cytometry, RGS7-Galphao binding; actives lie on both sides. binding response (% of control), % at 10 µM. 220,000 compounds, 0.35% hits; in the data active = binding response below about 49% or above about 150%; inconclusive = no clear call, values can overlap the other calls; inactive = in between;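 also: fluorescent Galphao held in activated GDP-AlF4 state binding bead-coupled RGS7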
RGS4-Gao reg: modulates binding of RGS4 to human Galphao; P09471; Multiplexed bead flow cytometry; actives lie on both sides; binding response (% of control), % at 10 µM; 220,000 compounds, 0.33% hits; in the data active = binding response below about 49% or above about 150%; inactive = in between;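 also: fluorescent Galphao activated with aluminum fluoride binding bead-coupled RGS4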
RGS16-Gao: modulates binding between human RGS16 and Galphao; bead-based flow cytometry RGS16-Galphao binding, fluorescence; actives lie on both sides; binding response (% of control), % at 10 µM; 220,000 compounds, 0.38% hits;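 also: Galphao activated by GDP with aluminum fluoride before binding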
Avidin fluor: compound fluoresces at 488/530 nm on avidin beads; AID 1775; compound fluorescence 488/530 nm, flow cytometry; active compounds read high; fluorescence (KMESF) at 10 µM; 220,000 compounds, 0.38% hits; in the data active = fluorescence above about 47
GSH bead fluor: GSH bead compound fluorescence profile; GSH beads flow cytometry, compound fluorescence 488/530 nm; active compounds read high; fluorescence (KMESF) at 10 µM; 190,000 compounds, 0.25% hits; AID 1776; in the data active = fluorescence above about 89;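 also: glutathione beads carrying GST-tagged Bcl family fusion proteins plus one bare bead set; values are compound well signal with DMSO vehicle wells as background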
RGS4-Gao HTS: RGS4-Galphao interaction regulator (human); shares compounds with RGS16-Gao; multiplexed bead flow cytometry, RGS–Galpha-o binding; RGS4–Galpha-o binding response, % at 10 µM; 1,600 compounds, 99% hits;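 also: fluorescently labeled Galpha-o bound to GDP with aluminium fluoride binding biotinylated RGS beads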
Biotin-avidin: counter-screen: compounds disrupting biotin binding to avidin beads. streptavidin beads, fluorescein-biotin binding, flow cytometry. inhibition, % at 10 µM. shares compounds with RGS16-Gao. 1,700 tested, under 10 active;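 active = inhibition above 50%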;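 also: median green fluorescence of gated singlet beads compared with DMSO control wells; 0% = DMSO wells and 100% = complete loss of bead fluorescence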
RGS8-Gao single: RGS8-Galphao interaction regulation, single point confirmation; binding response (% of control), % at 10 µM; 1,700 compounds, 3% hits; bead-based flow cytometry RGS8-Galphao binding, fluorescence; actives lie on both sides; shares compounds with RGS16-Gao; AID 1836; in the data active = binding response below about 72% or above about 130%; inactive = in between;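 also: Galphao activated as GDP AlF4 complex before binding bead RGS8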
RGS7-Gao single: RGS7-Galphao interaction regulation, single point confirmation. shares compounds with RGS16-Gao. bead-based flow cytometry RGS7-Galphao binding; actives lie on both sides. response (percent of control binding), % at 10 µM. 1,700 compounds, 7.8% hits. AID 1837; in the data active = response below about 75% or above about 130%; inactive = in between;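 also: fluorescent Galphao activated with GDP and aluminum fluoride binding bead-coupled RGS7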
RGS16-Gao single: confirmation of regulators of human RGS16-Galphao interaction. shares compounds with RGS16-Gao. bead-based flow cytometry, RGS16-Galphao binding; actives lie on both sides. response (% of control binding), % at 10 µM. 1,700 compounds, 4% hits; in the data active = response below about 74% or above about 130%; inactive = in between;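 also: Galphao activated as the GDP aluminium fluoride complex binding bead-coupled RGS16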
RGS4-Gao confirm: confirmation of regulators of human RGS4-Galphao interaction; binding response (% of control), % at 10 µM; RGS4-Galphao binding, multiplexed bead flow cytometry; actives lie on both sides; shares compounds with RGS16-Gao; 1,700 compounds, 4% hits; AID 1840; in the data active = binding response below about 74% or above about 130%; inactive = in between
RGS19-Gao single: confirmation of regulators of human RGS19-Galphao interaction; shares compounds with RGS16-Gao; bead-based flow cytometry RGS19-Galphao binding; actives lie on both sides; response (percent of control binding), % at 10 µM; 1,700 compounds, 5% hits; in the data active = response below about 50% or above about 160%; inactive = in between;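 also: 100% = no compound control and 0% = blank background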
Target sequence (P09471 whole entry, looked up): as above
Target sequence (P49795 whole entry, looked up): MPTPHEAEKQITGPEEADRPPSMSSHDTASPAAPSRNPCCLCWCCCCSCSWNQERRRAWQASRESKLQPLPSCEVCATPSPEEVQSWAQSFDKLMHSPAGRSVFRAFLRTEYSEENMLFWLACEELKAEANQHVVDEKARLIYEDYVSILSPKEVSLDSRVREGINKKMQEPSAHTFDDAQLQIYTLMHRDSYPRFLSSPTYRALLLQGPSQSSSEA
An asterisk follows results filed as active; [ ] = dose if it differs, or a comment. Unless noted, no rule for the calls is given here.

What do the screens show for `Cc1ccc2[nH]cc(CCNC(=O)Nc3ccccc3)c2c1`?
GSH bead fluor: 46; Biotin-avidin: 0; RGS8-Gao single: 104; RGS7-Gao single: 107; RGS16-Gao single: 105; RGS4-Gao confirm: 102; RGS19-Gao single: 97

Results for Cc1cc(NC(=O)CSc2nnc3c4c(C)c(C)sc4ncn23)no1 ?
RGS8-Gao: 100; RGS7-Gao reg: 188*[activator]; RGS4-Gao reg: 114; RGS16-Gao: 103; Avidin fluor: 111*; GSH bead fluor: 29; RGS4-Gao HTS: 114*; Biotin-avidin: 0; RGS8-Gao single: 105; RGS7-Gao single: 103; RGS16-Gao single: 104; RGS4-Gao confirm: 102; RGS19-Gao single: 95

Results for Cc1ccc(S(=O)(=O)N2CCN(c3ccccn3)CC2)cc1 ?
RGS8-Gao: 96; RGS7-Gao reg: inconclusive; RGS4-Gao reg: 98; RGS16-Gao: 97; Avidin fluor: 5

What do the screens show for `COc1ccc(Cn2c(C)nnc2-c2cnn(C)c2N)cc1`?
RGS8-Gao: 97; RGS7-Gao reg: 98; RGS4-Gao reg: 102; RGS16-Gao: 101; Avidin fluor: 9; GSH bead fluor: 16

Results for O=C(O)C1CC=CCC1C(=O)Nc1cccc(Cl)c1 (centres undefined) ?
RGS8-Gao: 105; RGS7-Gao reg: 102; RGS4-Gao reg: 102; RGS16-Gao: 102; Avidin fluor: 7; GSH bead fluor: 277*

What do the screens show for `COC(=O)c1sc2nc(CN3CCOCC3)nc(N3CCOCC3)c2c1C`?
RGS8-Gao: 101; RGS7-Gao reg: 106; RGS4-Gao reg: 112; RGS16-Gao: 111; Avidin fluor: 9; GSH bead fluor: 33

Results for O=C1OCC2OC(O)C(O)C(O)C2OC(=O)c2cc(O)c(O)c(O)c2-c2c(O)c(O)c3oc(=O)c4c(c(O)c(O)c5oc(=O)c2c3c54)-c2c1cc(O)c(O)c2O (centres undefined) ?
RGS8-Gao: 36*; RGS7-Gao reg: inconclusive; RGS4-Gao reg: 48*; RGS16-Gao: 66; Avidin fluor: 5; Biotin-avidin: 0; RGS8-Gao single: 37*; RGS7-Gao single: 32*; RGS16-Gao single: 75; RGS4-Gao confirm: 47*; RGS19-Gao single: 102

How did COc1cccc(C(=O)c2c[nH]c(C(=O)NCc3ccco3)c2)c1 do in these assays?
RGS8-Gao: 100; RGS7-Gao reg: 103; RGS4-Gao reg: 105; RGS16-Gao: 105; Avidin fluor: 5; GSH bead fluor: 39

How did CC(C)(C)NC(=O)COC(=O)CCC(=O)c1ccc(Cl)cc1 do in these assays?
RGS8-Gao: 21*; RGS7-Gao reg: 22*; RGS4-Gao reg: 25*; RGS16-Gao: 15*; Avidin fluor: 5; GSH bead fluor: 23; Biotin-avidin: 0; RGS8-Gao single: 100; RGS7-Gao single: 106; RGS16-Gao single: 102; RGS4-Gao confirm: 104; RGS19-Gao single: 100

Results for Cc1ccc2c(O)c(C)c(=O)[nH]c2n1 ?
RGS8-Gao: 105; RGS7-Gao reg: 106; RGS4-Gao reg: 100; RGS16-Gao: 110; Avidin fluor: 12; GSH bead fluor: 25

What do the screens show for `CCCC(=O)NC(NC1CCS(=O)(=O)C1)C(Cl)(Cl)Cl` (centres undefined)?
RGS8-Gao: 34*; RGS7-Gao reg: 11*; RGS4-Gao reg: 22*; RGS16-Gao: 15*; Avidin fluor: 1; GSH bead fluor: 14; Biotin-avidin: 0; RGS8-Gao single: 100; RGS7-Gao single: 101; RGS16-Gao single: 105; RGS4-Gao confirm: 102; RGS19-Gao single: 96

How did CN1C(=O)N(CN2CCCCC2)C2C1N(C)C(=O)N2CN1CCCCC1 (centres undefined) do in these assays?
RGS8-Gao: 154*[activator]; RGS7-Gao reg: 123; RGS4-Gao reg: 127; RGS16-Gao: 549; Avidin fluor: 4; GSH bead fluor: 22; RGS4-Gao HTS: 127*

What do the screens show for `CCc1n[nH]c(=S)n1/N=C/c1cc(Br)c(OC)cc1OC`?
RGS8-Gao: 100; RGS7-Gao reg: 105; RGS4-Gao reg: 98; RGS16-Gao: 99; Avidin fluor: 17; GSH bead fluor: 15

How did O=C(CSC1c2ccccc2C(=O)N1c1ccccc1)N1CCOCC1 (centres undefined) do in these assays?
RGS8-Gao: 97; RGS7-Gao reg: 100; RGS4-Gao reg: 99; RGS16-Gao: 91; Avidin fluor: 6; GSH bead fluor: 8

Results for COc1ccc(-c2cc(C(F)F)n3ncc(C(=O)Nc4cc(C)on4)c3n2)cc1 ?
RGS8-Gao: 98; RGS7-Gao reg: 101; RGS4-Gao reg: 100; RGS16-Gao: 99; Avidin fluor: 8; GSH bead fluor: 13

What do the screens show for `O=C(CCC(=O)OCc1ccc(Cl)cc1)Nc1cccc([N+](=O)[O-])c1`?
RGS8-Gao: 58*; RGS7-Gao reg: 46*; RGS4-Gao reg: 51; RGS16-Gao: 44; Avidin fluor: 2; GSH bead fluor: 21; RGS4-Gao HTS: 51*

Source: PubChem (NMMLSC)
